25 molecules from ChEMBL document CHEMBL4296182, “CO-ADD screening of NIH NCI Diversity Set V” can be followed below.

For part of these data: Potency and affinity values are given separately.

The test system of test [1] is Staphylococcus aureus. The experiment in a line: Antibacterial activity against Staphylococcus aureus MRSA ATCC 43300 (CO-ADD:GP_020); MIC in CAMBH media using NBS plates, by Resazurin F(560/590). Conditions: Concentration 20 uM, ASSAY_TEST Inhibition of Bacterial Growth, detection method Resazurin, Fluorescence (ex560/em590), MEDIA CAMHB, plate type 384well, CORNING #3640, time 18 hr. The format is functional.

Test [2] has as its system Acinetobacter baumannii. The experiment in a line: Antibacterial activity against Acinetobacter baumannii ATCC 19606 (CO-ADD:GN_034); MIC in CAMBH media using NBS plates, by Resazurin F(560/590). Conditions: Concentration 20 uM, ASSAY_TEST Inhibition of Bacterial Growth, detection method Resazurin, Fluorescence (ex560/em590), MEDIA CAMHB, plate type 384well, CORNING #3640, time 18 hr. Format: functional.

The test system of test [3] is Escherichia coli. The experiment in a line: Antibacterial activity against Escherichia coli ATCC 25922 (CO-ADD:GN_001); MIC in CAMBH media using NBS plates, by Resazurin F(560/590). Format: functional. Conditions: Concentration 20 uM, ASSAY_TEST Inhibition of Bacterial Growth, detection method Resazurin, Fluorescence (ex560/em590), MEDIA CAMHB, plate type 384well, CORNING #3640, time 18 hr.

Test [4] relates to Klebsiella pneumoniae. Conditions: Concentration 20 uM; ASSAY_TEST Inhibition of Bacterial Growth; detection method Absorption (OD600); MEDIA CAMHB; plate type 384well; NBS; CORNING #3640; time 18 hr.
Test [5] concerns Candida albicans. To be noted: 20 µM.
For test [6], the system named is Cryptococcus neoformans. To be noted: Concentration 20 uM; ASSAY_TEST Inhibition of Fungal Growth; detection method Resazurin; Absorption (OD600-OD570); plate type 384well; NBS; CORNING #3640.

As to `NC(=O)Oc1cccc(OC(N)=O)c1`, the Inhibition is 9.68% in test [1]; -13.95% in test [2]; 4.31% in test [3]; 5.21% in test [4]; 2.21% in test [5]; -9.78% in test [6].
For the molecule `C#CC1(N2CCCCC2)CCCCC1`, the Inhibition in test [1] was 17.84%; in test [2], -17.5%; in test [3], 12.63%; in test [4] it was -1.14%; in test [5], -1.65%; in test [6] it was -12.88%.
As for `CN1C(=O)CC2(C)C1=CCc1scnc12` (stereo not given), the Inhibition in test [1] was 8.85%; in test [2], 8.37%; in test [3] it was 0.52%; in test [4] it was 4.25%; in test [5] it was 2.6%; in test [6] it was -1.43%.
Consider `CCOC(=O)CC1(C)NC(C(=O)O)C(C)(C)S1` (stereo not given), for which the Inhibition in test [1] was -14.37%; in test [2], 0.02%; in test [3], -11.39%; in test [4], 5.07%; in test [5], 3.25%; in test [6] it was 0.86%.
On to `Nc1ccccc1SC1CC(=O)N(c2ccccc2Cl)C1=O` (stereo not given), for which the Inhibition in test [1] is -6.84%; in test [2], 10.38%; in test [3] it was -12.68%; in test [4], 6.14%; in test [5] it was 15%; in test [6], -0.17%.
Consider `COc1ccc(NC2=CC(=S)NC(C)(C)C2)cc1`, for which the Inhibition was 11.18% in test [1]; -15.84% in test [2]; 12.98% in test [3]; 4.99% in test [4]; 2.09% in test [5]; -8.08% in test [6].
With `Cc1nccnc1Sc1ccccc1`, the Inhibition in test [1] was 3.9%; in test [2], -12.89%; in test [3] it was 2.25%; in test [4], 5.26%; in test [5], 7.15%; in test [6], -6.77%.
With `Cc1c(Cl)ccc2c(C(=O)O)cc(-c3ccccc3)nc12`, the Inhibition in test [1] was -8.14%; in test [2], 11.6%; in test [3] it was 2.11%; in test [4] it was 26.83%; in test [5], 2.48%; in test [6], 13.39%.
Regarding `Nc1ccc2c(c1)N=[N+]([O-])c1cc(N)ccc1C2`, the Inhibition in test [1] is 12.24%; in test [2] it was -9.52%; in test [3], 10.77%; in test [4], 23.9%; in test [5] it was -4.33%; in test [6], -8.98%.
`CC(C)c1ncc(CO)n1Cc1c(Cl)cccc1Cl`: the Inhibition was 10.51% in test [1]; 3.11% in test [2]; 9.5% in test [3]; 7.27% in test [4]; 0.71% in test [5]; -9.37% in test [6].
Take `CN(C)/C=N/c1ccc(Cl)c(Cl)c1`: the Inhibition in test [1] is 2.81%; in test [2], 14.75%; in test [3], -10.37%; in test [4], 19.84%; in test [5], 8.37%; in test [6] it was -5.94%.
On to `c1ccc(-c2nc[nH]c2-c2ccccc2)cc1`, for which the Inhibition in test [1] is 15.79%; in test [2] it was -13.75%; in test [3], 11.94%; in test [4], 6.07%; in test [5], -1.64%; in test [6], -10.72%.
With `Clc1cc2c(c(CSc3nc4ccccc4n4cccc34)c1)OCOC2`, the Inhibition in test [1] is 18.29%; in test [2], 11.44%; in test [3], -3.64%; in test [4], 3.77%; in test [5], 0.34%; in test [6] it was 2.56%.
Consider `COc1ccc(OCC(O)CN2CCN(c3ccc(Cl)cc3)CC2)cc1` (stereo not given), for which the Inhibition in test [1] is -0.5%; in test [2] it was 8.48%; in test [3], 10.52%; in test [4], 5.97%; in test [5], -0.41%; in test [6] it was -11.59%.
Turning to `CCOCCc1c(O)nc(SC)nc1O`, the Inhibition is -2.52% in test [1]; -10.74% in test [2]; 0.79% in test [3]; 7.34% in test [4]; 2.01% in test [5]; -12.26% in test [6].
Turning to `CC(C)(C)c1ccc(C(=O)Nc2ccc(S(N)(=O)=O)cc2)cc1`, the Inhibition was 29.14% in test [1]; 5.57% in test [2]; 7.06% in test [3]; 7.59% in test [4]; 2.9% in test [5]; -15.62% in test [6].
For the molecule `O=c1cc(-c2cccnc2)oc2c1ccc1ccccc12`, the Inhibition is 20.75% in test [1]; -10.07% in test [2]; 18.5% in test [3]; -1.55% in test [4]; 29.4% in test [5]; -11.93% in test [6].
For `O=C1c2cccc3cc([N+](=O)[O-])cc(c23)C(=O)N1CCN1CCCC1` [PINAFIDE], the Inhibition in test [1] is -1.04%; in test [2] it was 10.65%; in test [3], -8.19%; in test [4] it was 5.33%; in test [5], 0.21%; in test [6], -7.33%.
On to `C1CCc2nc3c(nc2C1)CCCC3`, for which the Inhibition in test [1] is 13.53%; in test [2], -4.6%; in test [3], 11.61%; in test [4] it was 13.7%; in test [5] it was 1.61%; in test [6] it was -2.79%.
As to `CCNc1nn2ccccc2c1/C=C(/C#N)C(=O)OCC`, the Inhibition in test [1] is 10.32%; in test [2], -16.65%; in test [3] it was 7.73%; in test [4], 11.76%; in test [5], 8.75%; in test [6] it was -8.42%.
On to `Cc1ccc(-c2cc(C(=O)O)c3ccccc3n2)c(C)c1`, for which the Inhibition is 11.92% in test [1]; 8.6% in test [2]; -3.13% in test [3]; 18.95% in test [4]; 8.35% in test [5]; -6% in test [6].
`Cn1c(=O)c2c(nc(Oc3ccccc3)n2C)n(C)c1=O`: the Inhibition in test [1] was 7.55%; in test [2], 11.19%; in test [3] it was -2.76%; in test [4], 19.27%; in test [5] it was 7.25%; in test [6] it was -3.63%.
For the molecule `Oc1nc2[nH]c(Cl)nc(Cl)c-2n1`, the Inhibition was 12.09% in test [1]; -10.58% in test [2]; 13.78% in test [3]; 9.63% in test [4]; -2.33% in test [5]; -19.04% in test [6].
In the case of `CSc1nc(S)c2[nH]c(S)nc2n1`, the Inhibition in test [1] was 13.61%; in test [2], -13.83%; in test [3] it was 6.32%; in test [4], 11%; in test [5], 6.49%; in test [6] it was 2.53%.
Take `C=CCOc1ccc(S(C)(=O)=O)cc1`: the Inhibition is -0.52% in test [1]; -11.44% in test [2]; 7.79% in test [3]; 4.92% in test [4]; 1.73% in test [5]; -10.45% in test [6].
